# PubChem BioAssay
# Inconclusive results are not listed. Active and inactive are the calls of the source.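 The calls were made as follows, unless noted: active = inhibition above 54%, about 3 SD of non-fluorescent compounds; inactive = the rest.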
# Assays:
# [1] = yeast TOR pathway RPL19A-GFP modulators, primary screen, cell-based, S. cerevisiae, multiplex flow cytometry (AID 1862; in the data active = percent of DMSO control GFP below about 86%;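 also: lower values mimic rapamycin by blocking the RPL19A rise seen in DMSO cells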); details: S. cerevisiae RPL19A-GFP strain, flow cytometry fluorescence, 3 h; at 10 µM; stronger effect = lower value
# [2] = modulators of MEP2-GFP levels in yeast, primary screen, S. cerevisiae, multiplex flow cytometry (AID 1867;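 active = GFP response, as percent of the DMSO control, above the screen-wide mean plus 3 SD, about 139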;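 also: median GFP channel fluorescence of barcode-gated MEP2-GFP cells measured by flow cytometry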); details: S. cerevisiae MEP2-GFP strain, 3 h, at 10 µM, stronger effect = higher value, 100% means same as DMSO wells
# [3] = modulators of CIT2-GFP expression in yeast, primary screen, S. cerevisiae, GFP fusion, multiplex flow cytometry (AID 1870;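 active = percent response above a set limit, the screen-wide mean plus 3 SD, cut at about 130% in these data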;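 also: barcoded CIT2-GFP strain pooled with four other GFP strains with rapamycin as positive control; median GFP fluorescence per well over plate mean of DMSO wells so 100% = DMSO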); details: 3 h, at 10 µM, stronger effect = higher value
# [4] = modulators of LAP4-GFP expression in yeast, primary screen, S. cerevisiae, multiplex flow cytometry (AID 1873;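 active = GFP signal, as percent of the solvent control, above the screen mean plus 3 SD, about 149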); details: 3 h, at 10 µM, stronger effect = higher value
# [5] = modulators of AGP1-GFP expression in yeast TOR pathway, primary screen, cell-based, multiplex flow cytometry, S. cerevisiae (AID 1887;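 active = GFP signal above the screen-wide mean plus 3 SD, that is over about 124.5% of the solvent control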;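 also: AGP1-GFP fusion strain of S. cerevisiae within a five-strain barcoded multiplex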); details: 3 h, at 10 µM, stronger effect = higher value
# [6] = inhibitors of CD8+ T cell-vesicle binding, pilot screen, LFA-1/ICAM-1 modulator project, MLPCN validation set, flow cytometry (AID 2523;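 active = response below a set limit, under 55% cells CD8-positive and vesicle-bound, and CD8 cells' 90th-percentile brightness under 279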;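 as to vesicle binding response: mean PE anti-B7-1 fluorescence of CD8+ cells relative to row control; 100% = QL9-loaded vesicles with DMSO vehicle in the same plate row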); details: 2C mouse CD8+ T cells, at 7 µM, stronger effect = lower value; double positive events: measured here: CD8+/vesicle+ event percentage
# [7] = biological target: Integrin beta-1 (Homo sapiens) + Integrin alpha-4 (Homo sapiens) (UniProt P13612+P05556); test: inhibition of HUTS-21 binding to VLA-4, pilot screen, VLA-4 allosteric modulator project, U937 cells, HUTS-21 mAb, flow cytometry, validation set (AID 2674;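 active = inhibition above 50%, about 3 SD of the validation set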;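 also: antibody binding induced by the VLA-4 ligand LDV present at three times its Kd; 0% = LDV ligand with antibody and no compound and 100% = antibody without LDV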); details: HUTS-21 LIBS mAb binding, at 6.7 µM, stronger effect = higher value, binding induced by LDV ligand
# [8] = superoxide lowering in aged yeast cells, pilot screen, validation compound set (AID 2706;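 active = superoxide response below 65% of plate, a cut near 3 SD across the whole screen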;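 also: yeast exposed to compound for one week at 30 degrees C before staining; 100% = mean of all compound wells on the same plate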); details: S. cerevisiae aging, superoxide DHE fluorescence; at 10 µM; stronger effect = lower value
# [9] = biological target: Beta-adrenergic receptor kinase 1 (Homo sapiens) (UniProt P25098); test: GRK2 binders displacing RNA aptamer, biochemical, validation, human GRK2, bead flow cytometry (AID 488806;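 active = aptamer binding inhibition above 30%, about 3 SD of noise from non-fluorescent compounds; inactive = inhibition at or below 30%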); details: bead-bound GRK2, FAM-aptamer displacement, at 10 µM, stronger effect = higher value
# [10] = biological target: Beta-2 adrenergic receptor (Homo sapiens) (UniProt P07550); test: beta2AR agonists driving receptor internalization, pilot screen, cell-based, FAP fluorogen, flow cytometry, validation set (AID 504459;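 active = percent response above 42, roughly 3 SD of non-fluorescent test compounds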;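 also: agonist-driven loss of surface beta2AR via internalization measured by FAP dye flow cytometry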); details: Am2.2-beta2AR cells, FAP surface receptor flow cytometry; at 10 µM; stronger effect = higher value
# [11] = biological target: AP-2 complex subunit beta (Homo sapiens) (UniProt P63010); test: inhibitors of arrestin peptide binding to AP2, pilot screen, biochemical, validation set, GST-AP2 beads, flow cytometry (AID 504541); details: FITC arrestin peptide, at 10 µM, stronger effect = higher value, AP2 beta2 appendage fragment, R879A mutant;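 also: AP2 carries R879A mutation and is captured from E. coli lysate; bead-bound FITC arrestin peptide fluorescence measuring arrestin peptide binding to AP2; 0% = DMSO wells and 100% = excess unlabeled arrestin peptide control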
# [12] = yeast V-ATPase proton transport modulators, S. cerevisiae, pHLuorin, HTS validation (AID 504600; in the data active = response above about 15%;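 also: plate controls were DMSO for no effect and reference compound for full effect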); details: S. cerevisiae pHLuorin cytosolic pH, at 10 µM, stronger effect = higher value
# [13] = test system: anti-desmoglein-3 scFv antibody binding to human DSG3; test: inhibitors of anti-DSG3 scFv binding to DSG3, pilot screen, biochemical, validation compound set, bead-based, flow cytometry (AID 588368;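 active = binding below the plate cutoff, the plate median minus 3 SD, with a reading above zero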;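 also: signal is the median channel fluorescence of bead-bound GFP antibody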); details: Protein G beads, DSG3-Fc, scFv-GFP binding, at 10 µM, stronger effect = lower value
# [14] = inhibitors of fungal efflux pumps CDR1, CDR2, MDR1, pilot screen, validation compound set, multiplex, phenotypic (AID 588506;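 active = efflux inhibition above 0.42, the validation set average plus 4 SD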;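 also: Nile Red retained in cells so higher fluorescence means more efflux inhibition; 0 = negative control wells and 1 = enniatin B 25 µM full block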); details: S. cerevisiae pump-expressing triplex, Nile Red efflux flow cytometry; at 10 µM; stronger effect = higher value; the pumps come from Candida albicans
# [15] = biological target: ATP-binding cassette sub-family B member 6 (Homo sapiens) (UniProt Q9NP58); test: ABCB6 transporter inhibitors, pilot screen, K562-ABCB6 cells, flow cytometry, validation set (AID 588550;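 active = inhibition above the screen-wide mean plus 3 SD, about 51%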;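 also: 0% = DMSO wells and 100% = benzethonium chloride 70 µM positive control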); details: K562-ABCB6 porphyrin accumulation, 1 h, at 10 µM, stronger effect = higher value
# [16] = promoters of myeloid differentiation in arrested cells, primary screen, cell-based, GFP/MAC1 double positive, flow cytometry, validation set (AID 588685;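 active = differentiation response of at least 50%, scaled between solvent and reference control, from cells with both markers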;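 also: compound exposure lasts four days before antibody staining and flow analysis; 0% = DMSO wells and 100% = 5 µM fulvestrant positive control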); details: ER-HoxA9 marrow cells, stronger effect = higher value, normalized: vehicle 0, fulvestrant 100
# [17] = RPL19A-GFP modulators, yeast TOR pathway, confirmation, cell-based, S. cerevisiae, flow cytometry, cherry picks, mother/daughter gates (AID 2270;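 active = GFP response below 50% of the DMSO control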); details: S. cerevisiae RPL19A-GFP strain, 3 h, at 10 µM, stronger effect = lower value, 100 = same GFP as DMSO wells
# [18] = LAP4-GFP expression modulators in yeast, confirmation, cell-based, cherry picks, flow cytometry, mother/daughter gates (AID 2271;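 active = GFP response above 150% of the DMSO control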;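 also: ratio of sample to DMSO plate mean so 100% equals DMSO level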); details: S. cerevisiae LAP4-GFP strain, 3 h, at 10 µM, stronger effect = higher value, 100 means same as DMSO control
# [19] = modulators of MEP2-GFP levels in yeast, confirmation, S. cerevisiae, flow cytometry GFP, cherry picks (AID 2272;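 active = GFP response above 150% of the DMSO control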;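 also: ratio of well signal to plate DMSO mean so 100% equals DMSO level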); details: S. cerevisiae MEP2-GFP strain, 3 h, at 10 µM, stronger effect = higher value
# [20] = AGP1-GFP expression modulators, hit retest, confirmation, cell-based, flow cytometry, S. cerevisiae, cherry picks (AID 2273;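 active = GFP response above 150% of the DMSO level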;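 also: median GFP channel fluorescence over the whole cell population gate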); details: S. cerevisiae AGP1-GFP strain, 3 h, at 10 µM
# [21] = modulators of CIT2-GFP expression in yeast, confirmation, S. cerevisiae, GFP fusion, cherry picks, mother/daughter gates (AID 2274;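 active = GFP response above 150% of the DMSO level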); details: S. cerevisiae CIT2-GFP strain, flow cytometry, 3 h, at 10 µM, stronger effect = higher value
# [22] = measured here: daughter cell gate
# [23] = measured here: mother cell gate
# Sequence of Beta-2 adrenergic receptor (Homo sapiens) (P07550 whole entry, looked up, the tested form may be a part): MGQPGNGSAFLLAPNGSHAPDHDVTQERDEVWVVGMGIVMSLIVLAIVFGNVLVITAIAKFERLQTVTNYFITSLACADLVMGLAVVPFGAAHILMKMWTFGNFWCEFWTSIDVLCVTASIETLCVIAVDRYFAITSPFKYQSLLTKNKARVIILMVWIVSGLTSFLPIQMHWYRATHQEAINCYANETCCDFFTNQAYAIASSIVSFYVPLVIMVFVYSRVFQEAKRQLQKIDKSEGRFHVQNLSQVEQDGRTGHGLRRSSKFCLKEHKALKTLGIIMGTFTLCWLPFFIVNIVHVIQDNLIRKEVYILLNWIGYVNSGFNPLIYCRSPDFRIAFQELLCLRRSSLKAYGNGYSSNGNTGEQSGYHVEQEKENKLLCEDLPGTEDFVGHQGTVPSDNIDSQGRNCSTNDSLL
# Sequence of Beta-adrenergic receptor kinase 1 (Homo sapiens) (P25098 whole entry, looked up): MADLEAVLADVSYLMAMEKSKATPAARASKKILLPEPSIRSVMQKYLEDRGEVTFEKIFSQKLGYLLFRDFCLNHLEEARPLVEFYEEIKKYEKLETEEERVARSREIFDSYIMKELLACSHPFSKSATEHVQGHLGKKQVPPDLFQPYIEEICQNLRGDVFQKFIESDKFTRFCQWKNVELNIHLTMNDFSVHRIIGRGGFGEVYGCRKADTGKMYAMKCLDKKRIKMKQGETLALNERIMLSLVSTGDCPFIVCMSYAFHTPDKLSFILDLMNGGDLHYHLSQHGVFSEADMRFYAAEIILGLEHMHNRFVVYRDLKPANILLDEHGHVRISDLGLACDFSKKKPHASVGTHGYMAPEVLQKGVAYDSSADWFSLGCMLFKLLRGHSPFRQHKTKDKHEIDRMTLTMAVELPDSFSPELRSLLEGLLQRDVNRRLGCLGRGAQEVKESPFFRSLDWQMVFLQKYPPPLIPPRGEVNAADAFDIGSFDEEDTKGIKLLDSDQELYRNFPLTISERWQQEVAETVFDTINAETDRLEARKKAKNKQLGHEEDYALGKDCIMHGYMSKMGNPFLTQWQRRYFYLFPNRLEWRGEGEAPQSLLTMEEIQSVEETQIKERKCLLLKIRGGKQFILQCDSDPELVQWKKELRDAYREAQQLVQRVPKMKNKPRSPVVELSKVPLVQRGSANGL
# Sequence of Integrin beta-1 (Homo sapiens) + Integrin alpha-4 (Homo sapiens) (P05556 whole entry, looked up): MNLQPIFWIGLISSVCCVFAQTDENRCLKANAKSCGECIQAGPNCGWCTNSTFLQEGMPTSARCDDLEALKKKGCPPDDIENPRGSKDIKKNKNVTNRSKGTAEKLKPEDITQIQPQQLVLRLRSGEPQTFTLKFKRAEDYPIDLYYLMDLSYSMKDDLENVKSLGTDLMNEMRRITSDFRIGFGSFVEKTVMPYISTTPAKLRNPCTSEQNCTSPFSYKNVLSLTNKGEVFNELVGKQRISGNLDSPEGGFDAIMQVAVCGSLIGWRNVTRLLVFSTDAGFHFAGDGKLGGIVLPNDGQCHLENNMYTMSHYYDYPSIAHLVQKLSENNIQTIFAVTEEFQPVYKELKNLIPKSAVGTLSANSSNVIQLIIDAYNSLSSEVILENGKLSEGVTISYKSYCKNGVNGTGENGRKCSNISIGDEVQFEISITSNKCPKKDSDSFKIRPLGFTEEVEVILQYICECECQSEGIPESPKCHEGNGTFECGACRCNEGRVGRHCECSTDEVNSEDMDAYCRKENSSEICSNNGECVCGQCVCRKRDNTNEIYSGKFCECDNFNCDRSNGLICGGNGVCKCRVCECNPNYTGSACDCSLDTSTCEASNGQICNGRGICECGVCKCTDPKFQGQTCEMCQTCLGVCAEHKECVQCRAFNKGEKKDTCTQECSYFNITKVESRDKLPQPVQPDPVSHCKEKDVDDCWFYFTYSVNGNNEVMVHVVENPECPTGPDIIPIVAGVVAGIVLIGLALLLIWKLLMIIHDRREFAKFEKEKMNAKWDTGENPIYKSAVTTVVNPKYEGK
# Sequence of Integrin beta-1 (Homo sapiens) + Integrin alpha-4 (Homo sapiens) (P13612 whole entry, looked up): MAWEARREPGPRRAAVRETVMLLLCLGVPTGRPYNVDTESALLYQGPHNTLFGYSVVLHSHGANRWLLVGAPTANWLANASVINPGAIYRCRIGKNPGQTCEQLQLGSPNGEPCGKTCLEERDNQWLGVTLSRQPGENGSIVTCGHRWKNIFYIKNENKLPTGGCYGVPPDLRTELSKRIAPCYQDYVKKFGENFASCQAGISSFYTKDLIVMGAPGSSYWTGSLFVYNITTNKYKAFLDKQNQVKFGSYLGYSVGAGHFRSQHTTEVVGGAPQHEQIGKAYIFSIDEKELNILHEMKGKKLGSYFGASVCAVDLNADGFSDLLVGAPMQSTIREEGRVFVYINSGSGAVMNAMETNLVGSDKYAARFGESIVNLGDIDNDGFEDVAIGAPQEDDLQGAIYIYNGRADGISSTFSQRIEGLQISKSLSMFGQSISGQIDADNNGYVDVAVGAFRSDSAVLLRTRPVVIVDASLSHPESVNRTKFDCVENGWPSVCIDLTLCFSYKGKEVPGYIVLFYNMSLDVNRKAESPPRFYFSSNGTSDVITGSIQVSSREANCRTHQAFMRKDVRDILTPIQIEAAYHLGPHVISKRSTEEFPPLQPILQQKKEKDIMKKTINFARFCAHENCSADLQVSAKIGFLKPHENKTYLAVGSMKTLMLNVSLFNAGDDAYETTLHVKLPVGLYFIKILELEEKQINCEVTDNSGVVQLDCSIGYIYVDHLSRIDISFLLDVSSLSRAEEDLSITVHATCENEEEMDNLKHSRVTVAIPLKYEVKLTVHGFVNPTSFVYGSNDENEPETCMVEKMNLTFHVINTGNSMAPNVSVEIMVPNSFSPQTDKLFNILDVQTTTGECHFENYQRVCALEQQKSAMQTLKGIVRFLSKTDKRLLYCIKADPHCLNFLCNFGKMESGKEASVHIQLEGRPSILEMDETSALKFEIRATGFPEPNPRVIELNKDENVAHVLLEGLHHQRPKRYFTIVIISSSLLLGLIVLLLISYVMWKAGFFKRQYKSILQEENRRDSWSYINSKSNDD
# Sequence of ATP-binding cassette sub-family B member 6 (Homo sapiens) (Q9NP58 whole entry, looked up): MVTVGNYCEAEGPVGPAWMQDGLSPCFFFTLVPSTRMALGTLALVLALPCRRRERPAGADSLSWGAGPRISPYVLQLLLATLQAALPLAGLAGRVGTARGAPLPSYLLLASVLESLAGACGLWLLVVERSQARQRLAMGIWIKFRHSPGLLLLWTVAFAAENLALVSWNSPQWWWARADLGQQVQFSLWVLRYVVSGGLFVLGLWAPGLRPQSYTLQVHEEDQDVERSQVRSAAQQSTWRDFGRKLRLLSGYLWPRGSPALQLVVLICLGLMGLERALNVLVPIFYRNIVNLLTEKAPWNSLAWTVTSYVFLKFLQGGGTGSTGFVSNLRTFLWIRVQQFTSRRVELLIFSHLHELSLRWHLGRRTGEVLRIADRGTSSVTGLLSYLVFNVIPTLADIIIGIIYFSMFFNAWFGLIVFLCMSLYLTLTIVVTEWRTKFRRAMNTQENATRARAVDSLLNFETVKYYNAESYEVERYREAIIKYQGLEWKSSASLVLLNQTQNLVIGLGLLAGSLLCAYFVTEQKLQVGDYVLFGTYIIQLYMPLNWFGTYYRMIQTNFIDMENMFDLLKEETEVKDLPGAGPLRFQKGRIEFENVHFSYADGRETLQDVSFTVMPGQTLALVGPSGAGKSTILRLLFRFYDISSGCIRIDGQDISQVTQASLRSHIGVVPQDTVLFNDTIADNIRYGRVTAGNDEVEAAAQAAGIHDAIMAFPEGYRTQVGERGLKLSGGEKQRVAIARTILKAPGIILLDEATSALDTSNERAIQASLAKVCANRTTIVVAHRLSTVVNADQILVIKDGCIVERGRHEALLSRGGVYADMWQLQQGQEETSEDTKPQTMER
# Sequence of AP-2 complex subunit beta (Homo sapiens) (P63010 whole entry, looked up, the tested form may be a part, one chain of several): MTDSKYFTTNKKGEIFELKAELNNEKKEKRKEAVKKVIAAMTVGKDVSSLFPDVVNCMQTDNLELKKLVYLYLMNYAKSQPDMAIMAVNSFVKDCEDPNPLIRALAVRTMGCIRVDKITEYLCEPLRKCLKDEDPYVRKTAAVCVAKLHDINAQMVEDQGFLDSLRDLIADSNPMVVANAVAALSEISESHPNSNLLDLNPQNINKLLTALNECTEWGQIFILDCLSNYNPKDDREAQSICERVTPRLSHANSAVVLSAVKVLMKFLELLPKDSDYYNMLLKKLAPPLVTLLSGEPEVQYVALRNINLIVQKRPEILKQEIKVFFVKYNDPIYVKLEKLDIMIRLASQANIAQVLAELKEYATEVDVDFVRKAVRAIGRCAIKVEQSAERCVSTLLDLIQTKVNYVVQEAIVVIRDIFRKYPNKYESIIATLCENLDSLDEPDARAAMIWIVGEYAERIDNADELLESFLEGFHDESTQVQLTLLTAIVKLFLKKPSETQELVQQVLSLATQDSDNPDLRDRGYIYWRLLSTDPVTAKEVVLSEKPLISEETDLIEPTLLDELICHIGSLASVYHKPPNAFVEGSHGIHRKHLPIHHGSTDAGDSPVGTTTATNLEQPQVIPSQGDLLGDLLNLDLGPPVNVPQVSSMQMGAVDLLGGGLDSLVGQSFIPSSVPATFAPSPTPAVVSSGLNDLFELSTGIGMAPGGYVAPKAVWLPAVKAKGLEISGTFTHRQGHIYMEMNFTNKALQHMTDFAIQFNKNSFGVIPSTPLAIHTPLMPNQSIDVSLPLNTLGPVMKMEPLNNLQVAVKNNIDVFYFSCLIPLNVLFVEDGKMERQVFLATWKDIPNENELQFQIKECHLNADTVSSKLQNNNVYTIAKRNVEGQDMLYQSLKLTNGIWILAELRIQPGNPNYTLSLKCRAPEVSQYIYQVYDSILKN
compound,measurement,setting,value
COC(=O)C1=C(C)NC(C)=C(C(=O)OCCN(C)Cc2ccccc2)C1c1cccc([N+](=O)[O-])c1 (centres undefined),percent of DMSO control GFP,[1],101% (inactive)
same,GFP response vs DMSO,[2],108% (inactive)
same,percent response of DMSO control,[3],96.5% (inactive)
same,GFP response vs DMSO,[4],100% (inactive)
same,"GFP response, % of DMSO",[5],110% (inactive)
same,double positive events,[6],61.3%
same,vesicle binding response,[6],159% (inactive)
same,inhibition,[7],0.25% (inactive)
same,superoxide response (% of plate),[8],98.7% (inactive)
same,aptamer binding inhibition,[9],1% (inactive)
same,response,[10],0.14% (inactive)
same,inhibition,[11],57.5% (active)
same,response,[12],-9.84% (inactive)
same,binding (% of control),[13],97.3% (inactive)
same,efflux inhibition (fraction of control),[14],0.01 (inactive)
same,inhibition,[15],-2% (inactive)
same,differentiation response,[16],-1.65% (inactive)
CCN(CC)c1ccc2cc(-c3nc(-c4ccc(OC)cc4)cs3)c(=O)oc2c1,GFP response vs DMSO,[17],105% (inactive)
same,GFP response vs DMSO,[17]; [22],103%
same,GFP response vs DMSO,[17]; [23],106%
same,GFP response relative to DMSO,[18],138% (inactive)
same,GFP response relative to DMSO,[18]; measured here: daughter cell gate response,132%
same,GFP response relative to DMSO,[18]; measured here: mother cell gate response,135%
same,GFP response vs DMSO,[19],180% (active)
same,"GFP response, % of DMSO",[20],108% (inactive)
same,"GFP response, % of DMSO",[21],160% (active)
same,"GFP response, % of DMSO",[21]; [22],152%
same,"GFP response, % of DMSO",[21]; [23],149%
CCOc1ncnc2c1[nH]c1ccccc12,percent of DMSO control GFP,[1],99.7% (inactive)
same,GFP response vs DMSO,[2],98.5% (inactive)
same,percent response of DMSO control,[3],104% (inactive)
same,GFP response vs DMSO,[4],88% (inactive)
same,"GFP response, % of DMSO",[5],85.7% (inactive)
same,double positive events,[6],52.2%
same,vesicle binding response,[6],354% (inactive)
same,inhibition,[7],-8.62% (inactive)
same,superoxide response (% of plate),[8],101% (inactive)
same,aptamer binding inhibition,[9],4% (inactive)
same,response,[10],14.8% (inactive)
same,inhibition,[11],-7.64% (inactive)
same,response,[12],19.2% (active)
same,binding (% of control),[13],98.9% (inactive)
same,efflux inhibition (fraction of control),[14],0.01 (inactive)
same,inhibition,[15],8% (inactive)
same,differentiation response,[16],-31.2% (inactive)
CCO/C([O-])=N/c1c[n+](N2CCOCC2)no1,percent of DMSO control GFP,[1],99.8% (inactive)
same,GFP response vs DMSO,[2],97.7% (inactive)
same,percent response of DMSO control,[3],103% (inactive)
same,GFP response vs DMSO,[4],110% (inactive)
same,"GFP response, % of DMSO",[5],106% (inactive)
same,double positive events,[6],64.1%
same,vesicle binding response,[6],237% (inactive)
same,inhibition,[7],-18.5% (inactive)
same,superoxide response (% of plate),[8],115% (inactive)
same,aptamer binding inhibition,[9],-1% (inactive)
same,response,[10],9.37% (inactive)
same,inhibition,[11],-14.8% (inactive)
same,response,[12],0.46% (inactive)
same,binding (% of control),[13],100% (inactive)
same,efflux inhibition (fraction of control),[14],0 (inactive)
same,inhibition,[15],-4% (inactive)
same,differentiation response,[16],-0.18% (inactive)
CCCC(=O)O[C@]1(C(=O)COC(C)=O)CC[C@H]2[C@@H]3C[C@H](F)C4=CC(=O)C=C[C@]4(C)[C@@]3(F)[C@@H](O)C[C@@]21C,percent of DMSO control GFP,[1],96.9% (inactive)
same,GFP response vs DMSO,[2],114% (inactive)
same,percent response of DMSO control,[3],109% (inactive)
same,GFP response vs DMSO,[4],107% (inactive)
same,"GFP response, % of DMSO",[5],103% (inactive)
same,double positive events,[6],60.2%
same,vesicle binding response,[6],1090% (inactive)
same,inhibition,[7],-13.2% (inactive)
same,superoxide response (% of plate),[8],112% (inactive)
same,aptamer binding inhibition,[9],3% (inactive)
same,response,[10],4.32% (inactive)
same,inhibition,[11],24.1% (inactive)
same,response,[12],-0.33% (inactive)
same,binding (% of control),[13],105% (inactive)
same,efflux inhibition (fraction of control),[14],-0.06 (inactive)
same,inhibition,[15],2% (inactive)
same,differentiation response,[16],1.93% (inactive)
